# Laboratory results as given in PubChem BioAssay AID624351 (Southern Research Specialized Biocontainment Screening …, 2012).
# Hit rate of the full screen: of about 2,400 compounds, about 1,400 (58%) were called active.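 The calls were made as follows: active = inhibition of 30% or more at any tested dose; inconclusive = primary hits over the limit that were never retested; inactive = the rest.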 So high a share suggests a set chosen from earlier hits. This is one part of the list.
# Assay: coupled detection enzyme interference, dose response, artefact control for MgcRacGAP inhibitor project, biochemical, coupled enzyme counter-screen (AID 624351);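 also: signal is the ADP detection kit reading of free GDP without any GAP enzyme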
# Settings: ADP Hunter coupled enzyme counter-screen, fluorescence, no MgcRacGAP; series mostly up to 80 µM
row,SMILES,IC50
1,COc1cc(/C=N/NC(=O)c2ccc3c(c2)OCO3)ccc1O,31.9 µM (active)
2,Cc1cc(C)c(OCCCCN(C)Cc2ccccc2)c(C)c1,inactive
3,COc1ccc(CN2CCN(Cc3ccc(Br)cc3)CC2)c(OC)c1OC,inactive
4,CCOc1cc(CNc2ccc3[nH]c(=O)[nH]c3c2)ccc1OCC(=O)NC(C)(C)C,67.7 µM (active)
5,O=c1c(-c2cccc(Cl)c2)c[nH]n1-c1ccccc1,52.1 µM (active)
6,CCOc1cc(/C=C2\CN(C)C/C(=C\c3ccc(O)c(OCC)c3)C2=O)ccc1O,43.5 µM (active)
7,COc1cc(/C=C(\C#N)C(=O)Nc2ccc3c(c2)OCCO3)ccc1O,32.5 µM (active)
8,Cc1nc(C)c(CC(=O)N/N=C/c2ccc(O)cc2)c(=O)[nH]1,75.8 µM (active)
9,COc1cc(C=C2NC(=O)NC2=O)ccc1O,19.4 µM (active)
10,O=C(CNCc1cccs1)Nc1ccc(N2CCCCCC2)cc1,inactive
11,c1ccc(CNc2ccc(N3CCOCC3)cc2)cc1,5.39 µM (active)
12,COc1cccc2c1C(=O)c1c(O)c3c(c(O)c1C2=O)C[C@@](O)(C(=O)CO)C[C@@H]3OC1CC(N)C(O)C(C)O1 (some centres not stated),inactive
13,COc1cc(-c2cc(-c3ccc(F)cc3)nc(N)c2C#N)ccc1O,inactive
14,O=C(O)c1cc(N2N=C(C(F)(F)F)/C(=C/C=C/c3ccco3)C2=O)ccc1Cl,inactive
15,Cn1c(=O)[nH]c(N)c(Br)c1=O,inactive
16,CCC(CC)N1CCN(C(=O)c2cccc(Cl)c2)CC1,inactive
17,CCN(CC)c1ccc(NC(=O)c2ccc(Br)o2)cc1,29.2 µM (active)
18,Cc1ccc(NC(=O)CNCCCN2CCOCC2)cc1S(=O)(=O)N1CCCCC1,inactive
19,Cc1ccc2oc(=O)c(/C=C(\O)c3ccccc3)nc2c1,59.2 µM (active)
20,Cc1cccc(-n2c(=O)c3ccccc3n3c(=S)[nH]nc23)c1C,34 µM (active)
21,COc1cc(-c2nc3ccc(C)cn3c2Nc2ccc3c(c2)OCCO3)ccc1O,34.4 µM (active)
22,Cc1cc(O)ccc1NC(=O)c1ccccc1,71 µM (active)
23,O=C(Cn1c(C(=O)NCC2CCCO2)cc2sccc21)c1ccccc1 (configuration not stated),81.6 µM (active)
24,O=C(CN1CCN(C2CCCCC2)CC1)Nc1ccccc1-c1ccccc1,inactive
25,COc1cc(/C=N/NC(=O)CCc2ccccc2)ccc1O,29.9 µM (active)
26,COc1ccc(OC)c(CN2CCN(Cc3cccc4ccccc34)CC2)c1,inactive

row,SMILES,IC50
1,CCOc1ccccc1NC(=O)C(NCCN(C)C)c1ccccc1 (configuration not stated),inactive
2,COc1cc(/C=N/NC(=O)NC23CC4CC(CC(C4)C2)C3)ccc1O,56.2 µM (active)
3,Nc1ccc2nc(C3CCCCC3)[nH]c2c1,71.9 µM (active)
4,Cc1ccc(C(=O)Oc2csc(=S)n2C(=O)c2ccc(C)cc2)cc1,inactive
5,Cc1cccc(-c2n[nH]c(=S)n2/N=C/c2ccco2)c1,78.9 µM (active)
6,Cc1c(N=Nc2ccc(O)cc2)c(=O)n(-c2ccccc2)n1C,19.5 µM (active)
7,CC(CN1CCN(Cc2ccccc2)CC1)c1ccccc1 (configuration not stated),inactive
8,COc1cc(/C=N/n2cnnc2)ccc1OC(=O)c1cccnc1,inactive
9,Cc1cnc(C(=O)Oc2ccc(-c3ccccc3)cc2)cn1,inactive
10,C=CCOc1ccc(C=NNc2ccc(S(=O)(=O)Nc3ccccc3C(=O)O)cc2[N+](=O)[O-])cc1OC,inactive
11,COc1ccccc1-c1cn[nH]c1-c1ccc(O)cc1O,51.4 µM (active)
12,COc1cc(/C=N/NC(=O)CN(Cc2ccccc2)S(=O)(=O)c2ccc3c(c2)OCCO3)ccc1O,73 µM (active)
13,Cc1ccc(OCCCN2CCCC2)c(C)c1,inactive
14,COc1cc(/C=N\Nc2cc(=O)n(C)c(=O)n2C)ccc1O,36 µM (active)
15,CN1CCC(N(C)CC(=O)Nc2ccc3c(c2)OC(F)(F)O3)CC1,inactive
16,CCN1CCN(CCOc2cccc(Oc3ccccc3)c2)CC1,inactive
17,CCN(CCNCC(O)COc1ccccc1C(C)C)c1cccc(C)c1 (configuration not stated),inactive
18,ON=C1c2ccccc2-c2ccc(O)cc21,36.5 µM (active)
19,COCCNCc1nc2sc(C)c(-c3ccccc3)c2c(=O)[nH]1,inactive
20,CC(C(=O)NC(=O)NC1CCCCC1)N1CCN(c2ccc(O)cc2)CC1 (configuration not stated),69.7 µM (active)
21,Nc1ccc2[nH]c(=S)sc2c1,inactive
22,COc1cc2c(cc1NC(=S)Nc1cccc3ccccc13)oc1ccccc12,36.9 µM (active)
23,Cc1ccc(OCCN2CCN(C)CC2)c([N+](=O)[O-])c1,inactive
24,CCN(CC)S(=O)(=O)c1ccc(N/N=C/c2ccc(O)cc2O)nc1,29.4 µM (active)
25,Clc1cccc(N/N=C/c2ccc(N3CCOCC3)s2)c1,59.7 µM (active)
26,CCOc1cc(/C=N/NC(=O)c2c(-c3ccccc3)noc2C)ccc1O,60.4 µM (active)

row,SMILES,IC50
1,COc1cc(/C=N/NC(=O)c2cc3ccccc3[nH]2)ccc1O,20.8 µM (active)
2,C#CCOCCOCCOCCNc1nc(N2CCN(C(=O)[C@H](CCCCN)n3cc([C@@H](N)C(C)CC)nn3)CC2)nc(N2CCN(C(=O)[C@H](Cc3cc4ccccc4[nH]3)n3cc([C@@H](N)C(C)CC)nn3)CC2)n1 (some centres not stated),inactive
3,COCCCn1c(=S)[nH]c2sc3c(c2c1=O)CCCC3,30.9 µM (active)
4,Cc1ccc(-n2sc3cc(F)ccc3c2=O)c(C)c1,inactive
5,Clc1ccc(OCCOCCNCc2ccccc2)cc1Cl,inactive
6,COC(=O)c1[nH]c2ccc(Cl)cc2c1NC(=O)Oc1ccccc1,18.5 µM (active)
7,COCCNCCOCCOc1ccc(Cl)c(C)c1,inactive
8,CN(C)CCNc1ccc2nnn3c4ccc(O)cc4c(=O)c1c23,inactive
9,O=C(O)c1ccc(COc2ccccc2C=C2C(=O)c3ccccc3C2=O)cc1,inactive
10,COc1ccc(/C=N/NC(=O)CN2CCCCCCC2)c(C)c1C,inactive
11,Cc1cc(C)nc(N/N=C/c2c[nH]c3ccccc23)n1,55.4 µM (active)
12,CCN(CC(=O)Nc1cc(Cl)ccc1OC)CC(=O)NC1CCS(=O)(=O)C1 (configuration not stated),inactive
13,C/C(=N\NC(=O)c1ccc(O)cc1)c1ccc2c(c1)Nc1ccccc1S2,41.1 µM (active)
14,CCOc1cc(/C=C/c2cccc[n+]2C)ccc1O,27.2 µM (active)
15,Oc1ccc(NCc2ccc(OCc3ccccc3)cc2)cc1,inactive
16,S=C(c1ccccc1)N1CCN(c2ccccc2)CC1,inactive
17,Cc1nc2ccccc2n2c(O)c(CC(=O)O)cc12,33 µM (active)
18,CN(C)c1ccc(/C=N/N2CCN(Cc3ccccc3Cl)CC2)cc1,71 µM (active)
19,C#CCOc1ccccc1CNC1CCN(Cc2ccccc2)CC1,inactive
20,Cc1ccc2c(c1)[nH]c1c(N3CCN(Cc4ccccc4)CC3)ncnc12,45.1 µM (active)
21,CCOc1cc(N2CCOCC2)c(OCC)cc1NC(=O)c1ccc(C)s1,65.1 µM (active)
22,C/C(=C\C(=O)c1cccnc1)Nc1ccc(O)cc1,13.6 µM (active)
23,Nc1n[nH]c(N)c1N=Nc1ccc2c(c1)OCO2,38 µM (active)
24,COc1cccc(OC)c1C(=O)N1CCN(Cc2ccc3c(c2)OCO3)CC1,inactive
25,COc1ccc(-c2cn[nH]c2-c2ccc(O)cc2O)cc1,47.9 µM (active)
26,CCN(CC)c1ccc(/C=N/NC(=O)OC)c(O)c1,62.6 µM (active)

row,SMILES,IC50
1,COc1cc(/C=N/NC(=O)c2[nH]nc3c2CCc2ccccc2-3)ccc1O,56.5 µM (active)
2,CN(C)c1ccc(N=Cc2nc(-c3ccccc3)oc2OC(=O)c2cccc(Br)c2)cc1,inactive
3,O=C(c1c(Cl)cccc1Cl)N1CCN(c2cccc3[nH]ccc23)CC1,50.9 µM (active)
4,Fc1ccc(CN2CCN(C(c3ccccc3)c3ccccc3)CC2)cc1,inactive
5,Cn1c(N/N=C/c2c[nH]c3ccccc23)nc2ccccc21,40.6 µM (active)
6,CC(NCc1ccc(S(N)(=O)=O)cc1)C(=O)N1c2ccccc2CC1C (configuration not stated),inactive
7,COc1ccc(-c2cnnc(N/N=C/c3ccc(O)c(O)c3)n2)cc1,73.9 µM (active)
8,COc1cccc(CN2CCN(Cc3cc(OC)c(OC)cc3[N+](=O)[O-])CC2)c1,inactive
9,CCOc1ccccc1Oc1cn[nH]c1-c1ccc(O)cc1O,33.8 µM (active)
10,CCOC(=O)c1[nH]c2ccccc2c1NC(=S)Nc1cc(C)ccc1C,39.4 µM (active)
11,CN(C)c1ccc(/C=N\Nc2ccccn2)cc1,33.4 µM (active)
12,Cc1ccc(O)c(N=Cc2cc(Cc3ccccc3)cc([N+](=O)[O-])c2O)c1,inactive
13,COc1cccc(CNc2ccc(N3CCC(C)CC3)cc2)c1OC,6.68 µM (active)
14,Cc1cc(NS(=O)(=O)c2ccc(Nc3nc(-c4ccc(O)cc4)cs3)cc2)no1,30.2 µM (active)
15,COc1ccc2c(-c3ccccc3)cc(N3CCOCC3)nc2c1,inactive
16,COc1cc(/C=C/C(=O)OCC(=O)Nc2cccc(F)c2)ccc1O,41 µM (active)
17,CCn1c2ccccc2c2cc(CNCc3ccc(OC)cc3OC)ccc21,inactive
18,CC(C(=O)Nc1ccc(F)c(F)c1)N1CCN(C)CC1 (configuration not stated),inactive
19,COc1ccc(-n2nc3c(c2NC(=O)CCCCl)CSC3)cc1,inactive
20,CCN(c1ccccc1)S(=O)(=O)c1ccc(Cl)c(NC(=O)CN(C)C2CCN(C)CC2)c1,inactive
21,C=C1CC(C(=O)N/N=C/c2ccc(O)cc2)C1,45.9 µM (active)
22,COc1cccc(CNc2ccc3[nH]c(=O)[nH]c3c2)c1OCc1ccccc1Cl,83.9 µM (active)
23,CCOc1c(C=C(C#N)C#N)c2ccccc2n1CC,inactive
24,CN(C1CCCCC1)S(=O)(=O)c1cccc2nsnc12,inactive
